Only some compounds are listed: those with a hit (about 3.2% of all), similar ones and a draw of the others.
ALOX15B inhib: blocks human 15-lipoxygenase 2 activity; O15296; purified 15hLO-2, xylenol orange hydroperoxide absorbance; Potency, µM (series often up to 57.1 µM), for the others: at the highest dose activity change, negative = inhibition, usual class: inhibitors; hit rate 0.56% among 110,000; also: % is scaled to controls: 0 for no effect and ±100 for the full control effect; nearly all actives have a fitted effect of over 60% in size
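Read-out: hydroperoxide product oxidises ferrous iron, measured as xylenol orange complex via the 573-to-405 nm absorbance ratio after 30 min. Reaction: 50 nM enzyme, 15 min compound preincubation, 45 uM arachidonic acid, 90 min RT, Hepes pH 7.5 with Triton X-100.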
ERK AVP block: blocks ERK signaling stimulated by vasopressin | HEK293-V1b, vasopressin-stimulated pERK AlphaScreen | hit rate 0.99% among 72,000 | Potency, µM (highest dose often 57.5 µM), for the others: at the top dose activity, negative = inhibition, usual class: inhibitors; also: % is scaled to controls: 0 for no effect and ±100 for the full control effect; nearly all actives have a fitted effect of over 55% in size
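HEK293 cells stably expressing V1b receptor, seeded overnight in 1% FBS, were treated with compounds for 30 min at 37C, then stimulated 5 min with 25 nM vasopressin; phospho-ERK read by AlphaScreen SureFire after lysis.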
CRE-bla Fsk: modulators of forskolin-stimulated CRE signaling in CHO cells. CHO CRE-bla reporter (cAMP response element driving beta-lactamase), forskolin EC10, beta-lactamase ratio. Potency, µM (series often up to 38.2 µM), for the others: top-dose activity change, negative = inhibition, most hits filed as activators. hit rate 2.5% among 71,000; active = well fitted activation curve with a large enough effect in the signal ratio, with a control signal flat, not every such curve was filed as active; inconclusive = small, poorly fitted or top-dose-only effect, or effect the other way, or a change in a side signal; the % refers to the signal ratio; also: % of control where 0% means no effect
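Beta-lactamase reporter under a cAMP responsive element in CHO cells; compounds tested in titration series against EC10 NKH 477, 3 h at 37 °C. Read-out: CCF4 FRET ratio 460nm/530nm (excitation 405nm) giving %Activity, fitted to AC50.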
15-hLO inh: blocks human 15-lipoxygenase activity; AID 887; purified 15hLO-1, xylenol orange hydroperoxide absorbance; Potency, µM (series often up to 57.1 µM), without a hit: at the highest dose activity change, negative = inhibition, hits mostly inhibitors; hit rate 1.4% among 74,000; P16050; also: % is scaled to controls: 0 for no effect and ±100 for the full control effect; nearly all actives have a fitted effect of over 55% in size
Target sequence (P16050 whole entry, looked up): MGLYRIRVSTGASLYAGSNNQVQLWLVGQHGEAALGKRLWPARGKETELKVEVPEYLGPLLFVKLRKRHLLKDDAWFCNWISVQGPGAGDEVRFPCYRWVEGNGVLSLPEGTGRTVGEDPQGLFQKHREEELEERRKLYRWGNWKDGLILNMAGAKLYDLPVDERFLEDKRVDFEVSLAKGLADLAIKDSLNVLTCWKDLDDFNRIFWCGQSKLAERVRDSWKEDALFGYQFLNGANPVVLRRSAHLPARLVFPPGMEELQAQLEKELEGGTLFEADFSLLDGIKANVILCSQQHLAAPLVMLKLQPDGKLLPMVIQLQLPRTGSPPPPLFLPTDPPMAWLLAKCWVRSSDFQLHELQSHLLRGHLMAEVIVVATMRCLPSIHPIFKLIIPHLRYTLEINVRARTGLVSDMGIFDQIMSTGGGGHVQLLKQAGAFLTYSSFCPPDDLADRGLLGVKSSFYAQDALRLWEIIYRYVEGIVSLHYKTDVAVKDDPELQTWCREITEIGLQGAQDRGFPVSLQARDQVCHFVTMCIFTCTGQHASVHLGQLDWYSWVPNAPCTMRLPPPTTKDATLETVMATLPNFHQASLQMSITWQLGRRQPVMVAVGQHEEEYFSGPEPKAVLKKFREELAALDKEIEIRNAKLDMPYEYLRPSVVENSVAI
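Quantitative HTS in 25 mM Hepes pH 7.5 containing 0.01% Triton X-100: human 15hLO-1 at 40 nM, arachidonic acid at 50 uM, 6 min turnover. Product quantified via ferrous oxidation/xylenol orange, 573:405 nm absorbance ratio.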
* = called active by the depositor; ? = inconclusive; / = no result given; ! = not confirmed by another sample; [ ] = another dose, or the depositor's remark. Unless noted, calls follow the shape of the dose curve; as a rule, active = well fitted inhibition curve with a large enough effect; inconclusive = small, poorly fitted or top-dose-only effect; inactive = no such curve, though single readings can be large or run the other way. Potency is read from the fitted curve at half-maximal effect.

SMILES	ALOX15B inhib	ERK AVP block	CRE-bla Fsk	15-hLO inh
Oc1ccc2c3c1O[C@@H]1[C@@H](O)CC[C@]4(O)[C@H](C2)N(CC2CCC2)CC[C@@]314	5%	25%	-7%	12%
C[C@@H]1O[C@H]1P(=O)(O)O	10%	62%	-10%	0%
COc1cc(C2c3cc4c(cc3C(O)[C@H]3COC(=O)C23)OCO4)cc(OC)c1OC (stereo partly drawn)	-7%	-15%	/	9%
COc1ccc2c(c1)CCC1[C@@H]2CCC2(C)[C@@H](NCCCCCCN3C(=O)C=CC3=O)CC[C@@H]12 (stereo partly drawn)	19%	7%	-15%	13µM*
CC(=O)N1C[C@@H]2C[C@H](C1)c1cccc(=O)n1C2	/	/	-11%	/
COC(=O)/C(C)=C\CC12OC(C)(C)C3CC(C=C4C(=O)c5c(OC)c6c(c(CC=C(C)C)c5OC431)OC(C)(CCC=C(C)C)C=C6)C2=O (stereo not drawn)	-22%	14%	/	?
Oc1ccc(Cl)cc1Sc1cc(Cl)ccc1O	16µM*	-14%[11.5 µM]	?	4µM*
O=[As](O)(O)c1ccc(Cc2ccc([As](=O)(O)O)cc2)cc1	3.2µM*	1%[11.5 µM]	?	?
CC(C)(OO)c1ccccc1	5%	-7%	-14%	0.13µM*
CN(C)Cc1c[nH]c2ccccc12	-2%	16%	-20%	3%[25.6 µM]
CN1C[C@H](C(=O)N[C@]2(C)O[C@@]3(O)[C@@H]4CCCN4C(=O)[C@H](Cc4ccccc4)N3C2=O)C=C2c3cccc4[nH]cc(c34)C[C@H]21	-12%	?	5%	2.5µM*
C=CCc1cc(OC)c2c(c1OC)OCO2	10%	-21%	/	4µM*
CC(C)(C)NC[C@H](O)c1ccccc1Cl	3%	5%	2%	8%
N[C@H](Cn1oc(=O)[nH]c1=O)C(=O)O	/	/	0%	/
COC(=O)C(O)(c1ccc(N(C)S(=O)(=O)c2ccccc2)cc1)C(F)(F)F (stereo not drawn)	3%	?	8%	-21%
O=c1c2ccccc2nc(N2CCCC2)n1-c1ccccc1	-1%	/	/	/
CCCC[C@@H]1C[C@H]1C(NP(=O)(c1ccccc1)c1ccccc1)c1ccc(Cl)cc1 (stereo partly drawn)	/	/	7%	/
COP(=S)(OC)SCn1nnc2ccccc2c1=O	-7%	32µM*	?	13µM*
CCCCC/C=C\C/C=C\C/C=C\C/C=C\CCCC(=O)Nc1ccc(O)cc1	-8%	-1%	4%	0.25µM*
COc1cc2c(cc1OC)[C@]13CC[N@+]4(C)CC5=CCO[C@H]6CC(=O)N2[C@@H]1[C@@H]6[C@@H]5C[C@]34O	-9%[11.4 µM]	-4%[11.5 µM]	3%[7.6 µM]	18%[11.4 µM]
O=C1C=CC(=O)C(Cl)=C1	11µM*	/	/	/
CCN1C(=O)/C(=C2\C=Cc3ccccc3N2CC)OC1=S	/	16µM*	0%	-29%
CN1C[C@H](C(=O)N[C@]2(C)O[C@@]3(O)[C@H]4CCCN4C(=O)[C@H](Cc4ccccc4)N3C2=O)C[C@H]2c3cccc4[nH]cc(c34)C[C@@H]21	1%	-8%	?	13µM*
c1ccc(Nc2ccc(Nc3ccccc3)cc2)cc1	13µM*	?	-17%	4µM*
CC(C)[C@@]1(NC(=O)[C@@H]2C=C3c4cccc5[nH]cc(c45)C[C@@H]3N(C)C2)O[C@]2(O)[C@H]3CCCN3C(=O)[C@H](Cc3ccccc3)N2C1=O	/	/	17%	/
SMILES	ALOX15B inhib	ERK AVP block	CRE-bla Fsk	15-hLO inh
CCN(CC)c1ccc(CN(C)CCc2ccc(OC)c(OC)c2)cc1	12%	/	/	/
C[C@@H]1O[C@@H](O[C@H]2C[C@@H](O)[C@]3(CO)[C@@H]4[C@@H](O)C[C@]5(C)[C@H]([C@@H]6COC(=O)C6)CC[C@@]5(O)[C@H]4CC[C@@]3(O)C2)[C@H](O)[C@H](O)[C@@H]1O	-5%	4%	2%	-4%
C[C@H](CC(C#N)(c1ccccc1)c1ccccc1)N1CCCCC1	4%[11.4 µM]	-5%[11.5 µM]	-1%[7.6 µM]	0%[11.4 µM]
O=Nc1ccc(Nc2ccccc2)cc1	?	-18%	?	-21%
COc1ccc(Cn2c(N)c(C(=O)NCc3ccco3)c3nc4ccccc4nc32)cc1OC	-17%	-18%	?	-30%
CN(C=O)CP(=O)(O)CN(C)C=O	-23%	0%	16µM*	?
CCCCC/C=C\C/C=C\C/C=C\C/C=C\CCCC(=O)NCC(=O)O	10µM*!	15%	-13%	2.5µM*
C=C[C@@H]1CN2CC[C@H]1C[C@H]2[C@@H](O)c1ccnc2ccccc12	/	/	-12%	/
CC(=O)Oc1c2c(c(CC=C(C)C)c3c1C(=O)C1=CC4CC5C(C)(C)OC(C/C=C(\C)C(=O)O)(C4=O)[C@]15O3)OC(C)(CCC=C(C)C)C=C2 (stereo partly drawn)	?	6.3µM*	/	?
Cc1ccc(S(=O)(=O)N(C)CCCC(=O)N2CCN(c3ccccn3)CC2)cc1	15%	25µM*	0%	?
CCOC(=O)c1c(N)n(Cc2ccc(OC)cc2)c2nc3ccccc3nc12	-30%	?	10µM*	-13%
O=c1c2ccccc2[se]n1-c1ccccc1	0.63µM*	?	?	0.4µM*
Cc1cc(C)c(C(=O)CN2CCOCC2)c(C)c1	-12%	31%	25µM*	-7%
COCCOC(=O)c1c(N)n(Cc2ccc(OC)cc2)c2nc3ccccc3nc12	-18%	-18%	10µM*	-8%
CO[C@@H](C)[C@](O)(C(=O)OC1=CCN2CC[C@H](O)[C@H]12)C(C)C	/	/	12%	/
CCCN1CCc2cccc3c2[C@@H]1Cc1ccc(O)c(O)c1-3	?	-4%	-2%	?
COc1cc([C@H]2c3cc4c(cc3[C@@H](O)[C@@H]3COC(=O)[C@H]23)OCO4)cc(OC)c1OC	-1%[25.6 µM]	?	0.013µM*	3%[25.6 µM]
Cc1nc2ccc(Nc3nc4cc(S(=O)(=O)N5CCOCC5)ccc4o3)cc2s1	-9%	4%	13µM*	?
C=CC(=O)OCC(CO)(COC(=O)C=C)COC(=O)C=C	-11%	16µM*	?	-10%
Nc1cc(Cl)ccc1O	-2%	?	-25%	1.6µM*
O=C(c1cc2cc3ccc(Cl)cc3nc2o1)N1CCC2(CC1)OCCO2	?	5%	3.2µM*	-5%
C=CCN1CC[C@]23c4c5ccc(O)c4O[C@@H]2/C(=N/NC(=O)c2ccccc2)CC[C@@]3(O)[C@H]1C5	9%	-8%	-8%	-5%
CCOC(=O)c1c(N)n(CCCOC(=O)c2ccco2)c2nc3ccccc3nc12	-19%	-1%	10µM*	-22%
C[C@H]1CC[C@@H]2[C@@H](C)C(=O)O[C@H]3O[C@@]4(C)CC[C@@H]1[C@]32OO4	/	/	0%	/
CC(C)OCCCNC(=O)c1c(N)n(Cc2cccs2)c2nc3ccccc3nc12	-1%	-4%	?	?
CN[C@H]1[C@H](C)O[C@@H](O[C@@H]2C/C=C(/C)C/C(C)=C\C=C/CC[C@@H](C)CNC(=O)/C=C\C=C/[C@H]2C)C[C@@H]1O	/	/	20%[7.6 µM]	/
C[C@H]1CC[C@]2(NC1)O[C@@H]1C[C@@H]3[C@@H]4CC=C5C[C@H](O)CC[C@@]5(C)[C@H]4CC[C@@]3(C)[C@H]1[C@@H]2C	/	/	-23%	/
